Screening data from PubChem.
The list is not random: actives were taken first. Their share in the collection is about 6.2%.
Marburg entry inh – blocks Marburg virus binding to or entry into cells; Marburg virus pseudotyped entry inhibition, cell reporter; Potency, µM (doses to about 37.8 µM), for inactives: top-dose activity change, negative = inhibition, most hits filed as inhibitors; 300,000 tested, 1.8% active; AID 540276; calls by dose curve; tested in HEK293 cells; further: potency means the concentration at half of the fitted maximal effect
FMDV antiviral – blocks foot and mouth disease virus | FMDV antiviral cell-based qHTS | Potency, µM (top dose mostly 57.9 µM), for the others: at the top dose activity change, negative = inhibition, hits mostly inhibitors | 410,000 tested, 1.2% active; calls by dose curve; tested in HEK293T cells; further: read-out not given here; potency means the concentration at half of the fitted maximal effect; nearly all actives have a fitted effect of over 45% in size
LASV entry inh – Lassa virus entry inhibition; AID 540256; Lassa virus pseudotype entry inhibition, cell reporter; 300,000 tested, 1.2% active; Potency, µM (series often up to 37.9 µM), for inactives: at the highest dose activity change, negative = inhibition, actives largely listed as inhibitors; calls by dose curve; tested in HEK293 cells; further: potency means the concentration at half of the fitted maximal effect; nearly all actives have a fitted effect of over 50% in size
HCMV inh – blocks human cytomegalovirus replication | 410,000 tested, 4.5% active | HFF cells, HCMV-luciferase reporter, 72 h; hits give low values | AID 1259415 | activity change, negative = inhibition, % at 57.5 µM; in the data active means activity change below about -60%; inconclusive means no clear call, values can overlap the other calls; inactive means above about -39%
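Steps: HFFs plated, 16 h 37C; compounds added; HCMV-luciferase added to MOI 1 PFU/cell; 72 h 37C; OneGlo reagent, 5 min room temperature; luminescence read, normalized to controls.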
* hit, by the source's call; ? = inconclusive; / = no result shown; ! = a repeat was not active; [ ] = remark or other dose. On the % scale 0 is the no-effect control and ±100 the full control effect.

SMILES	Marburg entry inh	FMDV antiviral	LASV entry inh	HCMV inh
Cc1ccc(NC(=O)/C=C/C(=O)O)c([N+](=O)[O-])c1	-3.1%	-1.2%	?	-5.1
O=C(NC1CCCCC1)NC1C2CC3CC(C2)CC1C3 (stereo unspecified)	/	0.0%	/	41.3
Cc1ccc(C2SCC(C(=O)O)N2C(=O)c2ccc(F)cc2)cc1 (stereo unspecified)	0.5%	-7.6%	8.0%	-34.7
CCc1nnc(NC(=O)CN2CCN(Cc3ccc(C)cc3)CC2)s1	/	-17.4%	/	5.5
NC(Cc1ccc(O)cc1)C(=O)NN=Cc1ccc(N(CCCl)CCCl)cc1 (stereo unspecified)	1.26µM*	0.0%	3.98µM*	-16.9
Cc1ccc(C(=O)Nc2ccccc2N2CCCCC2)cc1[N+](=O)[O-]	/	?	/	-11.8
CC(C)C[C@@H](NC(=O)C1CCC(CNC(=O)[C@@H]2CCCN2C(=O)OC(C)(C)C)CC1)C(=O)O (stereo partly specified)	4.8%[46.1 µM]	-9.3%	?	1.1
Cc1ccc(NC(=O)Cn2cc3c(n2)CCC(C)C3)cc1 (stereo unspecified)	/	-24.5%	/	-4.6
CC1Sc2ccc(S(=O)(=O)N3CCC(C(=O)Nc4ccc(Cl)cc4)CC3)cc2NC1=O (stereo unspecified)	/	14.1µM*	/	-71.1*
CN(CCc1ccccc1)C(=O)c1ccc(NC(=O)Cc2ccc(NC(=O)C3CCCN(C(=O)CCc4ccccc4)C3)cc2)cc1 (stereo unspecified)	/	?	/	-70.8*
Cc1cccc(NC(=O)Cn2nc(N3CCN(c4ccccc4)CC3)ccc2=O)c1C	/	-18.9%	?	-18.8
Cn1cnc(S(=O)(=O)N2CCC(C(=O)Nc3ccc(OC(F)(F)F)cc3)CC2)c1	/	-12.7%	18.0%[46.1 µM]	-60.2*
Cc1ccccc1-n1c(/C=C/c2ccccn2)nc2ccccc2c1=O	/	0.0%	/	-101.9*
Cc1ccc(C)n1-n1cnc2scc(-c3cccs3)c2c1=O	?	-5.9%	-18.4%	-0.6
O=C(COC(=O)c1ccccc1O)NCc1ccccc1Cl	/	22.3%	/	-64.7*
CCOC(=O)C1=C(N)N2C(=O)C(C)SC2=C(C(=O)OC)C1c1cccc(OC)c1 (stereo unspecified)	/	-8.6%	/	-85.6*
CCOc1ccc(N(CC(=O)Nc2c(C)cccc2C)S(=O)(=O)c2c(C)[nH]c(=O)[nH]c2=O)cc1	4.5%[46.1 µM]	-18.0%	-1.5%	?
CCOC(=O)N1CCC(n2c(SCC(=O)Nc3nccs3)nc3ccsc3c2=O)CC1	?	-2.2%	?	-90.1*
O=Cc1cnc(N2CCN(Cc3ccccc3)CC2)s1	12.2%[46.1 µM]	-13.3%	-14.7%[46.1 µM]	-63.5*
COCC(C)n1c(C)cc(C(=O)COC(=O)c2c(NC(C)=O)sc(C)c2C)c1C (stereo unspecified)	2.59µM*	?	?	-5.3
Cc1ccc(C)c(NC(=S)NC(NC(=O)N(C)C)C(Cl)(Cl)Cl)c1 (stereo unspecified)	8.2%	/	-5.3%	29.8
CCC(C)Nc1ncnc2c1cnn2Cc1ccc(Cl)cc1 (stereo unspecified)	/	-17.6%	/	-22.7
